Binding signal data for 55 sequences are collected here from PMC7819943, “Rice protein-binding microarrays: a tool to detect cis-acting elements near promoter regions in rice”.

The full ranking holds about 68,000 sequences; the median of “fluorescence intensity (a.u.)” is about 9,100, and the highest 2% start at about 16,000. The full list was thinned out, with the highest values kept by preference.

OsWRKY34, sequence (Q0JBA9 entry or part of it): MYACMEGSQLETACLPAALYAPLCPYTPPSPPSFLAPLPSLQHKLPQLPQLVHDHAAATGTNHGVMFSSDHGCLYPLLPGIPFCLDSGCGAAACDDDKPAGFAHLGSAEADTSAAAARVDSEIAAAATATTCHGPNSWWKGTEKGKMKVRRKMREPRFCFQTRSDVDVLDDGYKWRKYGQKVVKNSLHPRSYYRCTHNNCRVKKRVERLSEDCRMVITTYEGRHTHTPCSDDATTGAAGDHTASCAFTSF

In the assay the target is OsWRKY34 (Oryza sativa, UniProt Q0JBA9 1-250). Description: protein-binding microarray (RPBM); PBS, 2% BSA, 51.3 ng/ul salmon testes DNA, 50 uM zinc acetate, 200 nM TF, 25 C, 1 h; high values mean tight binding. The following applies: protein: recombinant; tags: N-terminal polyhistidine and DsRed monomer fusion (pET32a); label: CyDye5-dUTP incorporated in the synthesized complementary strand; 3' TTTTT single-stranded linker to array surface; dsDNA, one strand shown. The procedure, abridged:
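Using Ni–NTA, transcription factors fused N-terminally to polyhistidine and DsRed were purified after expression in E. coli BL21-CodonPlus. These were incubated at 200 nM with a blocked, double-stranded custom Agilent array for 1 h at 25 °C in a buffer containing 50 µM zinc acetate, and the array was washed. The binding signal is per-feature fluorescence intensity (arbitrary units) on an Axon 4000B scanner.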
Regarding “TTTTTATATGTTTGGTTCTTATGAGTTCCTAAGTGTGAAACGGAGTCACCTAGTGCAG”, the binding signal is 8230 fluorescence intensity (a.u.).

As for “AACTCAGTCTCAGCTCACATGATGCATCATCAGCCATGGCCGGAGTCACCTAGTGCAG”, the binding signal was 8200 fluorescence intensity (a.u.).

For the sequence “TTTCCGTACTAAATTTTGTTCATTCGTTTTATTTATTTTTCGGAGTCACCTAGTGCAG”, the binding signal is 17100 fluorescence intensity (a.u.).

In the case of “GTTGCTGGTTTTGTTAGTTTGGTGACCTTGACTTGTAAGACGGAGTCACCTAGTGCAG”, the binding signal was 8670 fluorescence intensity (a.u.).

In the case of “CCCGCTGGTGCACTTCAACGCTACTCCTCTTCGCCGCCAACGGAGTCACCTAGTGCAG”, the binding signal is 9270 fluorescence intensity (a.u.).

Consider “TATACGACGCCGTTGACTTTTTAAGATACGTTAGACCATTCGGAGTCACCTAGTGCAG”, for which the binding signal was 20300 fluorescence intensity (a.u.).

On to “TACTCCTCGTCATTTTGGTTTTGGTTTTGGTTTGGGTGGTCGGAGTCACCTAGTGCAG”, for which the binding signal is 10400 fluorescence intensity (a.u.).

On to “TGCGGCCCACCTTTGCTTCTTCGTTGACTTTCTTGCCGTCCGGAGTCACCTAGTGCAG”, for which the binding signal was 26900 fluorescence intensity (a.u.).

As for “AATTCAAATTCATACTGTTCAAACAAAGTCATATAGAAAACGGAGTCACCTAGTGCAG”, the binding signal is 28600 fluorescence intensity (a.u.).

Take “GACATAAGTTTATTATCTATATCCATAGTACGTTTAATCCCGGAGTCACCTAGTGCAG”: the binding signal is 10100 fluorescence intensity (a.u.).

For “ACTTTTGGTGGACCTTGGTTGTTTGGTCTGTTTCTCTCAGCGGAGTCACCTAGTGCAG”, the binding signal was 8680 fluorescence intensity (a.u.).

As to “CACCTTTTTTTAATTTTTTGGTTTCCAATTTTTATTTTTTCGGAGTCACCTAGTGCAG”, the binding signal was 10900 fluorescence intensity (a.u.).

For the sequence “ATTCTGTTGCGTCATCATGTTCCTGTCTACAGAGCTATACCGGAGTCACCTAGTGCAG”, the binding signal is 8840 fluorescence intensity (a.u.).

On to “GATTGGTTGTTTGTTCTGTTTTGGACATGCTTGTTAATTACGGAGTCACCTAGTGCAG”, for which the binding signal is 17100 fluorescence intensity (a.u.).

Regarding “AGACGTATTCCTGTATCCGCCTATCCGTATCTTGGTATCACGGAGTCACCTAGTGCAG”, the binding signal was 8300 fluorescence intensity (a.u.).

For “TTGACTTTTGCTTGCACTGTTTGATTACTCGTCTTATTAACGGAGTCACCTAGTGCAG”, the binding signal was 8670 fluorescence intensity (a.u.).

As to “CTTGCACGCGACGGCCTGGCATTTGTGTACGGCACCGCCCCGGAGTCACCTAGTGCAG”, the binding signal was 8030 fluorescence intensity (a.u.).

On to “TTGGTGGGTGGCGCGGTGGCCGGACCTGGGGTGGTGGGCGCGGAGTCACCTAGTGCAG”, for which the binding signal is 15900 fluorescence intensity (a.u.).

For “TCCTTAGCTCCGCGGATTTGTTCACCATCACCACCATCACCGGAGTCACCTAGTGCAG”, the binding signal is 8780 fluorescence intensity (a.u.).

On to “ACACTTGGCATTAATCTAATTTAACTTTTTTTTCTTTATCCGGAGTCACCTAGTGCAG”, for which the binding signal is 8440 fluorescence intensity (a.u.).

“TCTGGTTCCATTTTCCACGCACAGGAGAGTGATTACTTTTCGGAGTCACCTAGTGCAG”: the binding signal was 11200 fluorescence intensity (a.u.).

In the case of “CTATTGGCTCATACCTTTTTTCAGTGGCTGGGTGTAGGTTCGGAGTCACCTAGTGCAG”, the binding signal was 8840 fluorescence intensity (a.u.).

For the sequence “GCGGGCGGCAGCGCGGTGGGGCGGTGGCGGTGGTGGCGGCCGGAGTCACCTAGTGCAG”, the binding signal is 9980 fluorescence intensity (a.u.).

Regarding “CGCTTCGCTGACGGTTGTGTGTTGGTGGGTGCAGGGGTGCCGGAGTCACCTAGTGCAG”, the binding signal is 12700 fluorescence intensity (a.u.).

On to “AGGAGCCAGACTTAGTTGGTGTAAGCCATTTACTAGTTGACGGAGTCACCTAGTGCAG”, for which the binding signal was 22800 fluorescence intensity (a.u.).

Turning to “CGCTCCGCGATTCGTGTTGGTTCTTTTTTTTGTTTCTTGGCGGAGTCACCTAGTGCAG”, the binding signal was 8470 fluorescence intensity (a.u.).

Take “TCCGTCTGTCTATAGCTACTATTAAAGGAGGGGAGGCTCTCGGAGTCACCTAGTGCAG”: the binding signal was 8130 fluorescence intensity (a.u.).

Turning to “ACCCCAACGCAACCACTCTTCTCTACTACAATCGTTACTCCGGAGTCACCTAGTGCAG”, the binding signal was 9310 fluorescence intensity (a.u.).

With “ATTTGTTTCTAAATATTTGACACCGTTGACTTTTTAGCACCGGAGTCACCTAGTGCAG”, the binding signal was 24100 fluorescence intensity (a.u.).

Consider “TATATCACATTTAATTATTTTTCCCATGTTCTTGTTTTAACGGAGTCACCTAGTGCAG”, for which the binding signal was 9480 fluorescence intensity (a.u.).

In the case of “CAACGGCGAATCAACGCCCGAACCGACTCTTTTATCTTTTCGGAGTCACCTAGTGCAG”, the binding signal is 9920 fluorescence intensity (a.u.).

On to “TTGATTCCGTGTCGCATATCTGTCTTAATTTCGTGGAAGGCGGAGTCACCTAGTGCAG”, for which the binding signal is 9570 fluorescence intensity (a.u.).

Consider “TGGATGATTTTGCCATTTTTTTCATTGCTGGTGCGGTGGTCGGAGTCACCTAGTGCAG”, for which the binding signal is 8460 fluorescence intensity (a.u.).

For “GAGGTTGTTTTGTCGTCTAGCAAGTGTGTGTCGGGTGGCGCGGAGTCACCTAGTGCAG”, the binding signal was 9220 fluorescence intensity (a.u.).

With “CTCTCTCACTCTTCTCCCTCTTCTCACCACCAGACGCCATCGGAGTCACCTAGTGCAG”, the binding signal is 8850 fluorescence intensity (a.u.).

As for “TGAGTTTTTGTTTGTATTGTTTGACTACTCGTCTTATTCACGGAGTCACCTAGTGCAG”, the binding signal is 10400 fluorescence intensity (a.u.).

With “CTCTCTCTATCCATCTCTTTCTCTCTCTCTTACACAACAACGGAGTCACCTAGTGCAG”, the binding signal was 8150 fluorescence intensity (a.u.).

As for “ATTTGCACCTGTTGAATGGGCATGTCTTGTGTGTGTTTCTCGGAGTCACCTAGTGCAG”, the binding signal is 8400 fluorescence intensity (a.u.).

On to “AACGATGACGACGTGTGCGCGCTGTTGTTTTTTTGTCCCACGGAGTCACCTAGTGCAG”, for which the binding signal was 19700 fluorescence intensity (a.u.).

Regarding “ATTCTATACTTTTGTTTCCCTATCATTTGACGCTTTACACCGGAGTCACCTAGTGCAG”, the binding signal was 10000 fluorescence intensity (a.u.).

As to “AGTATTGTTTTCTCGCTGTCTCTATCCAAATCTTTGAAAACGGAGTCACCTAGTGCAG”, the binding signal is 17200 fluorescence intensity (a.u.).

In the case of “CTATGGTTTGGTTTGAATTTTACTGTTGTATGCTGTTCCCCGGAGTCACCTAGTGCAG”, the binding signal was 8660 fluorescence intensity (a.u.).

With “GGTCATTCATGTATTTTTCTTGCGTTTTGCAATCCTCTGTCGGAGTCACCTAGTGCAG”, the binding signal is 11200 fluorescence intensity (a.u.).

As for “TGTGGTGGCGAGCGGCACGGAGGCGGGGCGGTGGAGGGAGCGGAGTCACCTAGTGCAG”, the binding signal is 9670 fluorescence intensity (a.u.).

“CGAGGTGTGTCTCTCTCCCGTTCACCCGTCCGTATCCTTCCGGAGTCACCTAGTGCAG”: the binding signal was 11100 fluorescence intensity (a.u.).

In the case of “GGGGTTTCTCATGGGCCAACTATACATTCACACGCGGCCGCGGAGTCACCTAGTGCAG”, the binding signal is 17400 fluorescence intensity (a.u.).

For “ATATTTTAATGAATGACACTGTTGACTTTTTGACAAACGTCGGAGTCACCTAGTGCAG”, the binding signal was 13300 fluorescence intensity (a.u.).

As to “AGAGGTGGAAGGGGATGGGGAGAAAAAAAAGGAGAGGGGACGGAGTCACCTAGTGCAG”, the binding signal was 8410 fluorescence intensity (a.u.).

On to “ATATATATATATATATATATATATATATATATGCGCAGAGCGGAGTCACCTAGTGCAG”, for which the binding signal was 9140 fluorescence intensity (a.u.).

As for “TTCAAATTGTTGCTGCTCTGTGCTAGCCTTTTCATATTGACGGAGTCACCTAGTGCAG”, the binding signal was 9110 fluorescence intensity (a.u.).

For “GCTTCTACAATCGGATGGATTCACCATTGATTCTCGTTTTCGGAGTCACCTAGTGCAG”, the binding signal is 8940 fluorescence intensity (a.u.).

Consider “TGTTTTCTTCTCATTCTTCTTTTTTCCCTTTCTTTTGCTCCGGAGTCACCTAGTGCAG”, for which the binding signal is 8390 fluorescence intensity (a.u.).

“CTCCCGAGGAAGATGACGAGGAGTCAGTCAACAGTTGACTCGGAGTCACCTAGTGCAG”: the binding signal was 8130 fluorescence intensity (a.u.).

Take “GGGTTCACCACCAAACTCGCCACCTATAAACGCTCCTCGCCGGAGTCACCTAGTGCAG”: the binding signal was 9030 fluorescence intensity (a.u.).

For “CATCCGATTCCTATGTATTTCTTGCGGTCTAATCAAACGACGGAGTCACCTAGTGCAG”, the binding signal is 10200 fluorescence intensity (a.u.).
